{
  "source": "the supplement of paper PMC6555819",
  "data": [
    {"system": "VDR:RXRa (NR concentration 270 nM, RXRa partner concentration 90 nM)", "assay": "PBM binding z-score (relative to random genomic background probes); higher = stronger binding; sequences stand for … in GC…GCGATTGACAGCGTAGAATGAAGG", "protocol": "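Protein-binding microarray (Agilent 4x180K custom design, double-stranded 60-nt probes: 5' GC cap, 34-nt variable region, 24-nt constant primer region; full probe sequence given). Purified or IVT nuclear receptor:RXRα heterodimers (3:1 NR:RXRα, mostly 270:90 nM) or homodimers were incubated for 1 h in PBS with 2% milk and no ligand, then detected with Alexa488 antibodies. Fluorescence from o1-orientation probes (~5 replicates averaged) was converted to z-scores against 500 random hg19 background probes. Variable regions are seed direct-repeat (DR0–DR5) sites, all their single-nucleotide variants and half-site ablations.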", "values": [
      {"sequence": "TCATATAGGTAAAGGTGAAACTCGAACGATATGA", "PBM binding z-score": 0.901},
      {"sequence": "TCGAGTAGGTTAGACGGGGCATTCAGCCAACATA", "PBM binding z-score": 1.29},
      {"sequence": "TCTTGTAGATCAATAGAGATTAAGAAAGTGCGCT", "PBM binding z-score": 0.285},
      {"sequence": "ACTACTAGTTGAGACGAGGGCAACCGATAGGTTG", "PBM binding z-score": 0.46},
      {"sequence": "ATCTCTAGGTAAAGATAGATCAGTGAATGCAAAT", "PBM binding z-score": 0.00458},
      {"sequence": "TCTTGTAGATCAGCATGTTAAGAAAGCTGGCCAA", "PBM binding z-score": 0.172},
      {"sequence": "CCGACTGGGACAAAGGTTACCATACTCAGTACGA", "PBM binding z-score": 1.14},
      {"sequence": "AATACAGGGTCGTCGTAGGCCAGAGTACGCACAG", "PBM binding z-score": 2.62},
      {"sequence": "TAGCCTTGGTCATTGGGCCAGTATAGTACGCATC", "PBM binding z-score": -0.419},
      {"sequence": "GGAACGAGGGCAAAGTTGTTAGCATCTGTCGACG", "PBM binding z-score": 1.09},
      {"sequence": "CGGCCAAGGTCAGCAGGTCAGTGAAAGCGACGTG", "PBM binding z-score": 3.8},
      {"sequence": "GCATATAGGTAATACAAGGTGAAAGGCCGATTGT", "PBM binding z-score": 0.402},
      {"sequence": "TCATATAGGAAATACAGGTGAAAGTCGGCATCTA", "PBM binding z-score": 1.02},
      {"sequence": "TCTTGTAAATCAAAGGTTAAGAAAGCCGAAGCCT", "PBM binding z-score": 1.07},
      {"sequence": "AGTCAAAGTTCAGGACGAGGTAACGTACAGCACG", "PBM binding z-score": 2.88},
      {"sequence": "CCTTACGGGCCACTCCAGGTTATAGCATCGGAGT", "PBM binding z-score": -0.25},
      {"sequence": "TCTTGTGGATCAAGCAGGTTAAGAAAGCCTGAGT", "PBM binding z-score": 0.403},
      {"sequence": "CCGAGTAGGTTATTGGGCATTCAGGCAACGGTGA", "PBM binding z-score": -0.494},
      {"sequence": "AGAATGAGGTTAAAATCAGGGAAACAGAATACAT", "PBM binding z-score": 1.33},
      {"sequence": "TCTTGTAGATCTAGCAGGTTAAGAAAGCCTGAGT", "PBM binding z-score": 0.391},
      {"sequence": "ACTCGGAGCACAAAGGTCAGAGCTACGCCAGTGA", "PBM binding z-score": 3.58},
      {"sequence": "TCGAGTAGGTTAGGGGCATTCTGAATGGCGTCGA", "PBM binding z-score": 0.242},
      {"sequence": "GCGAGTGGGGCATCAGCAGGTTACCATAACTTAA", "PBM binding z-score": 0.049},
      {"sequence": "TCATATAGGTAAACAGGTGTAAGTCCGTAAGTTA", "PBM binding z-score": 1.6},
      {"sequence": "GCAGACAGGTGAAACGCAGGAAACTCAGGGTGGC", "PBM binding z-score": -0.533},
      {"sequence": "TATACAGGGTCAAAGGCCAGAGCACGAATGTCGA", "PBM binding z-score": 4.37},
      {"sequence": "AACTCTAGGTAAAGATAGTTCAGTGAATGCAAAT", "PBM binding z-score": 0.688},
      {"sequence": "TAGCCTAGGTCATGGGCGAGTATACCACGCGAAC", "PBM binding z-score": 2.32},
      {"sequence": "ATCTTTAGGTAAAGTTCAGTGAAAGATCGATAGA", "PBM binding z-score": 1.7},
      {"sequence": "TCTAGCAGGCCAAAGGGTCACTCAAGAGGTACGG", "PBM binding z-score": 3.12},
      {"sequence": "CATACAGGGTCACCTAGGCCAGAGTAGGGACGGC", "PBM binding z-score": 5.14},
      {"sequence": "CCTGCTAGGTCTTGGTCAGCTAATCTACAGTATG", "PBM binding z-score": -0.434},
      {"sequence": "TCATACAGGTGAAGGTAACTCAGGTACGCAGTCG", "PBM binding z-score": 1.36},
      {"sequence": "TCTTGCAGATCAAGCAGGTTAAGAAAGCCTGAGT", "PBM binding z-score": 0.157},
      {"sequence": "TCAAATAGGTAATACAGGTGAAAGTCGGCATCTA", "PBM binding z-score": 1.28},
      {"sequence": "TTACCAAGGTGAAAAGTCGTTGATGCACGCCTTG", "PBM binding z-score": 0.0875},
      {"sequence": "ATCGAAAGGGCGAAGGTGAGTATACCCACCCGAA", "PBM binding z-score": 0.347},
      {"sequence": "ATAGCAAGGTGATCGTGAGGTCGTTGATACTAAC", "PBM binding z-score": 2.94},
      {"sequence": "TCTAGCAGGCTAGAGGGTCACTCAAGAGGTACGG", "PBM binding z-score": 1.38},
      {"sequence": "CCTGCTAGATCAATGGTCAGCTAAAGCAGCTCGC", "PBM binding z-score": -0.615}
    ]}
  ]
}
